# Data published in the supplement of paper PMC6555819.
# Assays:
# Test in all cases: PBM binding z-score (relative to random genomic background probes); higher = stronger binding; sequences stand for … in GC…GCGATTGACAGCGTAGAATGAAGG
# [1] = tested on: PPARg:RXRa DBDmut IVT, anti-RXR (DBD mutation: RXRa K156A/R161A, NR concentration 270 nM, RXRa partner concentration 90 nM)
# In short: (§1)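 Ligand-free nuclear receptor dimers were bound for 1 h to custom Agilent 4×180K protein-binding microarrays. Detection used antibodies against each partner (one per run). Binding z-scores rest on regression-normalized fluorescence, with random background probes as the reference.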
# [2] = tested on: PPARg:RXRa IVT, anti-PPARg (NR concentration 270 nM, RXRa partner concentration 90 nM)
# In short: as §1
# [3] = tested on: PPARg DBDmut:RXRa IVT, anti-PPARg (DBD mutation: PPARg1 K132A/R137A, NR concentration 270 nM, RXRa partner concentration 90 nM)
# In short: as §1
# [4] = tested on: PPARg DBDmut IVT, anti-PPARg (DBD mutation: PPARg1 K132A/R137A, NR concentration 270 nM)
# In short: as §1
# [5] = tested on: PPARg homodimer (NR concentration 180 nM)
# In short: as §1
# [6] = tested on: PXR:RXRa (NR concentration 270 nM, RXRa partner concentration 90 nM)
# In short: as §1
# [7] = tested on: PXR homodimer (NR concentration 270 nM)
# In short: as §1
# [8] = tested on: RARa:RXR (NR concentration 270 nM, RXRa partner concentration 90 nM)
# In short: as §1
# [9] = tested on: RARa homodimer (NR concentration 270 nM)
# In short: as §1
# [10] = tested on: RARb:RXRa (NR concentration 270 nM, RXRa partner concentration 90 nM)
# In short: as §1
# [11] = tested on: RARb homodimer (NR concentration 270 nM)
# In short: as §1
# [12] = tested on: RARg:RXRa (NR concentration 270 nM, RXRa partner concentration 90 nM)
# In short: as §1
# [13] = tested on: RARg homodimer (NR concentration 270 nM)
# In short: as §1
# [14] = tested on: RXRa DBDmut IVT, anti-RXR (DBD mutation: RXRa K156A/R161A, NR concentration 90 nM)
# In short: as §1
# [15] = tested on: RXRa homodimer (NR concentration 180 nM)
# In short: as §1
# [16] = tested on: THRa:RXRa (NR concentration 90 nM, RXRa partner concentration 90 nM)
# In short: as §1
# [17] = tested on: THRa homodimer (NR concentration 90 nM)
# In short: as §1
# [18] = tested on: VDR homodimer (NR concentration 270 nM)
# In short: as §1
Sequence,PBM binding z-score [1],PBM binding z-score [2],PBM binding z-score [3],PBM binding z-score [4],PBM binding z-score [5],PBM binding z-score [6],PBM binding z-score [7],PBM binding z-score [8],PBM binding z-score [9],PBM binding z-score [10],PBM binding z-score [11],PBM binding z-score [12],PBM binding z-score [13],PBM binding z-score [14],PBM binding z-score [15],PBM binding z-score [16],PBM binding z-score [17],PBM binding z-score [18]
CCTACTGGGCCAACAAGGTCATTGATGCCGATAA,3.7,4.68,-0.0965,-0.198,2.24,3.92,3.62,3.64,0.0671,2.8,3.24,2.97,2.76,0.655,3,3.4,2.41,3.7
ACTTACGGGTCAACGGGGTTATAGCACGCGTATA,3.04,4.81,1.21,1.3,2.83,5.57,2.28,5.87,0.668,4.47,3.81,5.9,5.07,2.6,6.78,4.23,1.08,3.81
TTACCAAGGTGAAGGTCGTGGATCCCTCTGTAGA,2.23,3.55,-0.363,0.188,0.731,1.53,-0.1,2.38,-0.307,2.4,2.22,1.86,1.49,0.01,2.63,2.79,1.11,0.222
TAGCCTCGGTCATTCAGGGGCCAGTATAGAAAGC,-0.712,0.476,0.246,-0.322,0.0789,-0.0122,-0.574,0.667,-0.375,2.68,2.44,3.5,3.37,-0.617,0.151,1.46,-0.717,-0.088
CCTTACGGGTCGCTGACAGGTTATAGCATTTGGA,0.346,0.0988,-0.356,-0.76,0.641,1,-0.0348,1.68,-0.0216,1.18,1.02,2.45,1.01,0.55,1.78,0.913,-0.259,0.138
CGTCGAAGGTCAATGCTAGGTCAGTGAAAGCATT,2.56,3.93,-0.174,-1.09,4.55,4.73,0.726,6.43,0.867,5.19,5.11,7.62,6.84,2.5,5.4,4.28,1.03,1.91
TAGCCTAGGTGATTGGGCCAGTATAGTACGCATC,0.598,1.35,-0.207,-0.683,-0.347,-0.55,-0.684,-0.276,-0.504,-0.13,-0.159,-0.276,-0.119,-0.669,-0.198,-0.224,-0.512,-0.67
GCTGCTAGGTCAGGTTGGTCAGCTAACGGGTACG,2.95,2.05,-0.747,-0.959,0.974,0.333,-0.532,0.458,-0.285,3.33,2.53,2.7,3.45,0.582,0.927,1.84,0.48,0.466
ATACGTAGGTTATCGGGTCATTCAGTTTGCGCAT,3.06,3.95,1.74,0.954,2.79,3.74,8.01,3.84,0.759,2.59,2.77,3.41,2.36,1.77,3.41,3.18,2.93,3.86
TCTTGTTGATCAAAGGTTAAGAAAGCCGAAGCCT,1.8,2.11,1.32,0.442,1.36,1.74,0.07,2.31,0.624,2.04,1.89,1.64,1.11,0.76,2.64,1.58,-0.291,0.435
ACTAGCAGGCCAAAGGTCACTCAAGATTAGTCCG,2.74,5.44,-0.0674,0.109,1.96,5.11,0.886,5.72,0.747,4.81,4.87,6.14,5.41,0.861,6.31,3.6,0.91,1.58
ATATGTAGGTTCCATCCGGGTCATTCAGGCTATG,4.13,4.29,1.99,1.93,2.32,3.14,2.22,2.86,0.215,1.43,2.11,1.65,1.19,0.91,2.18,3.44,2.32,2.91
TCTAGCTGGTCACGGAGGTCACACACGACGGGTA,1.56,3.5,0.457,0.217,3.03,4.91,0.955,5.08,1.08,3.81,4.17,4.88,5.01,0.665,5.01,3.67,2.27,2.72
AGTCAAAGTTCAGGACGAGGTAAAGTAAAGCACG,0.127,1.81,0.318,0.49,2.36,2.86,1.28,2.84,1.52,4.33,3.05,4.76,4.51,3.04,3.22,3.78,1.51,2.35
ATCTGTAGGTTATCGGGTCATTCAGTTTGCGCAT,4.65,5.29,1.81,1.76,2.43,3.86,7.32,3.93,1.11,2.71,3.19,3.59,2.78,1.68,3.48,3.36,3.04,3.95
CAAAGTAGGTCACGAAAGGTCAAAGTCGAATGAC,8.95,9.16,2.49,0.871,5.21,7.05,2.22,7.43,4.05,5.68,6.1,8.06,8.76,2.36,8.62,4.95,1.49,3.31
